ERa SRC1 pot: enhances coactivator binding to human estrogen receptor alpha; TR-FRET ERalpha-LBD/SRC-Cy5 coactivator binding, 2 h; 100 = basal binding, no effect; coactivator binding (% of control), % at 25.6 µM; hit rate 1.3% among 86,000; AID 639; in the data active = activity above about 200%;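 note: binding measured in presence of low estradiol as agonist stimulus; 0% = peptide alone without receptor and 100% = receptor with peptide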
F-actin modifier: modifiers of cytoskeleton assembly | AID 836 | HUVEC TNFa F-actin phalloidin imaging, high content | hit rate 0.18% among 91,000 | inhibition, % at 2 µM;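 active = inhibition above the batch mean plus 3 SD and confirmed as a hit by visual image inspection, cut at about 30% in these data, passing the limit was not always enough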
ERa coact inh: blocks coactivator binding to human estrogen receptor alpha. P03372. TR-FRET ER-alpha LBD / SRC-1 peptide, estradiol-bound. inhibition, % at 25.6 µM. hit rate 1.7% among 86,000. AID 629; in the data active = inhibition above about 50%;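 note: 0% = receptor plus peptide control and 100% = peptide only without receptor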
ERb coact inh: blocks coactivator binding to human estrogen receptor beta; inhibition, % at 25.6 µM; TR-FRET ER-beta LBD / SRC1-Cy5 peptide binding; receptor agonist-loaded with 1 µM estradiol; hit rate 1.3% among 86,000;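 active = compounds whose percent inhibition of the receptor-coactivator binding signal exceeds about 50% in the single-dose screen, limit read from the data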;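 note: 0% = receptor plus peptide wells without compound and 100% = peptide-only wells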
Target sequence (Q92731 whole entry, looked up, the tested form may be a part): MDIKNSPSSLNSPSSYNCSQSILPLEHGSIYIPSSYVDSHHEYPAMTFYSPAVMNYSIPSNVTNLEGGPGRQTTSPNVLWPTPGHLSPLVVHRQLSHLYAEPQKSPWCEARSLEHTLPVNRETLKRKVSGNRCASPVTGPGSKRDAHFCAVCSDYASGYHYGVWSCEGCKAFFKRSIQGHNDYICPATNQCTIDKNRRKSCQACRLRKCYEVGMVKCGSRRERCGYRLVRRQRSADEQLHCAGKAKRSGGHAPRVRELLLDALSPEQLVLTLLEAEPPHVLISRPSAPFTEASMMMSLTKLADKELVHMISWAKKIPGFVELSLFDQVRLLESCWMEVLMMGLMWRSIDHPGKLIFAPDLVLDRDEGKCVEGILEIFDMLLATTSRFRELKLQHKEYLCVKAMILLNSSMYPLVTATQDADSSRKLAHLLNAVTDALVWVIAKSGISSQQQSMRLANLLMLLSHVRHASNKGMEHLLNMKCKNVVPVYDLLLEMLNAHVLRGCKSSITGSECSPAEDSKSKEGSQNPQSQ
Candida biofilm: kills Candida albicans biofilms. hit rate 0.14% among 85,000. C. albicans biofilm + clotrimazole, Alamar Blue. AID 834. inhibition, % at 6 µM;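 active = inhibition above 20%; inactive = inhibition below 20%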;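 note: preformed 24 hr biofilms exposed to compound for 48 hr; 0% = biofilm without compound and 100% = blank killed by clotrimazole plus chlorhexidine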
E-sel TNF inh: blocks E-selectin expression induced by TNF alpha | inhibition, % at 2 µM | hit rate 0.71% among 120,000 | HUVEC TNFa-induced E-selectin immunofluorescence, high content;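 active = inhibition above the batch mean plus 3 SD, and confirmed as a hit on visual image review, cut at about 43% in these data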;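 note: 0% = TNF-stimulated DMSO wells and 100% = unstimulated control wells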
* hit, by the source's call; . = not tested or not shown; [ ] = dose if it differs, or a comment. This is a sample that favours compounds with a hit; in the whole collection about 2.9% have one here.

SMILES	ERa SRC1 pot	F-actin modifier	ERa coact inh	ERb coact inh	Candida biofilm	E-sel TNF inh
COc1cc(NC2c3ncccc3C(=O)N2Cc2ccco2)cc(OC)c1OC (stereo not given)	.	.	.	.	.	-7.2
CCCCOC(=O)Nc1cccc(Cl)c1C	110.6	.	3.8	-8.6	4.4	19.2
CCCCCCCCc1nnc(NC(=O)c2ccco2)s1	117.7	-3.3	42.4	25.1	0.8	-19.2
COC(=O)c1c(-c2ccccc2)csc1NC(=O)c1ccco1	121.2	-18.6	0.8	0.9	0.2	71.2*
CC(C)CCN1CC(O)=C(c2nc(-c3ccc(Cl)cc3)cs2)C1=N	219.4*	-18.9	24.0	28.0	-0.6	-14.9
O=C(CCn1nnc2ccccc21)Nc1nnc(Cc2ccc(F)cc2)s1	97.5	.	-1.6	-1.5	5.5	46.8*
O=C(CSc1nnc(SCc2cccc3ccccc23)s1)N/N=C/C=C/c1ccccc1[N+](=O)[O-]	.	.	.	.	.	-1.5
COc1cc2c3nnc(-c4ccc(F)cc4)c-3cn(Cc3ccc(C)cc3)c2cc1OC	591.4*[fluorescence artefact?]	24.9	6.4	51.1*[fluorescence artefact?]	7.1	-1.2
CC1=NOC(=O)/C1=C\c1ccc(-c2cc(Cl)ccc2Cl)o1	144.6	12.5	10.2	6.7	3.0	4.8
CCc1ccc(CC2S/C(=C(\C#N)C(C)=O)NC2=O)cc1 (stereo not given)	82.5	14.8	-5.2	-6.7	6.7	50.1*
O=C(NCc1ccco1)c1cc2ccc(O)cc2oc1=O	91.2	-2.8	63.8*	71.5*	4.3	-6.8
Cc1ccc2sc(NC(=O)c3ccc(N4C(=O)CCC4=O)cc3)nc2c1C	.	.	.	.	.	-16.1
CCCCNC(=O)c1cn(-c2ccc(OCC)cc2)c(=O)c2cc(OC)c(OC)cc12	100.0	-2.9	-6.3	-12.1	4.0	-19.3
COc1cc2c(cc1OC)C(c1ccc(-c3cc(Cl)ccc3Cl)o1)=NCC2	253.3*[fluorescence artefact?]	6.0	46.9	36.0	4.8	-41.0
COCCN(C(=O)CCC(=O)Nc1ccccn1)C(C(=O)NC1CCCC1)c1ccc(OC)cc1 (stereo not given)	122.1	28.8	-0.5	-6.2	4.1	100.0*
CC(C(=O)Nc1ccccc1-c1ccccc1)N(C)Cc1nc2ccccc2c(=O)[nH]1 (stereo not given)	.	.	.	.	.	-54.6
CC1(C)Cc2cccc(OCC(=O)Nc3cc(C(F)(F)F)ccc3N3CCOCC3)c2O1	91.9	21.3	3.5	2.0	5.8	8.0
Cc1ccccc1-n1c(SC/C(O)=C(\C#N)c2nc3ccccc3[nH]2)nnc1-c1ccncc1	78.5	.	62.5*[fluorescence artefact?]	54.2*	.	.
O=C1CCCC(O)=C1C(C#Cc1ccccc1)C1=C(O)CCCC1=O	24.1	.	33.6	52.1*[fluorescence artefact?]	9.6	-26.4
CCOc1cc2[nH]c(=O)n(CCCCC(=O)NCc3ccco3)c(=O)c2cc1OCC	.	.	.	.	.	2.3
Cc1ccc(Cn2ncc3c(N4CCN(C5CCCC5)CC4)ncnc32)cc1	.	.	.	.	.	99.8*
O=C(Nc1ccc(Cl)cn1)c1ccc2ccccc2n1	98.8	4.5	2.7	-9.6	4.7	15.9
O=c1[nH]c2cc3c(cc2cc1C(c1nnnn1Cc1ccccc1)N1CCCc2ccccc21)OCO3 (stereo not given)	150.8	22.4	56.3*[fluorescence artefact?]	29.8	3.3	12.5
CCC(=O)Nc1nonc1-c1nc2ccccc2n1Cc1cccc2ccccc12	204.5*[fluorescence artefact?]	-27.0	18.9	20.7	1.2	6.6
CCOC(=O)C1CCN(C(=O)c2cnn3c(C)cc(C)nc23)CC1	121.2	-3.9	-8.6	-11.4	10.9	4.4
SMILES	ERa SRC1 pot	F-actin modifier	ERa coact inh	ERb coact inh	Candida biofilm	E-sel TNF inh
Cc1ccc(C(=O)N(C)CC(=O)Nc2ccc(F)c(F)c2F)o1	.	.	.	.	.	10.3
Cn1c(C(=O)c2ccccc2[N+](=O)[O-])nc2ccccc21	.	.	.	.	.	21.1
COC(=O)c1cc2c(C)nn(-c3ccccc3)c2s1	246.2*	-1.6	21.2	22.0	-3.9	-17.7
COc1cccc(-c2cc3nc(-c4ccccc4)cc(N4CCC5(CC4)OCCO5)n3n2)c1	210.2*	-21.9	21.0	14.1	7.5	-15.6
CCOC(=O)CSC(CC)C(=O)Nc1nnc(C(C)C)s1 (stereo not given)	94.0	0.2	3.0	30.7	12.1	.
CCN(CC)c1ccc(/C=C2/C(=O)c3ccc(C(=O)O)cc3C2=O)cc1	.	.	.	.	.	11.2
O=C(C(Cc1ccccc1)n1cccc1)N1CCCCC1 (stereo not given)	116.3	12.9	-2.5	-4.2	-19.1	6.6
O=[N+]([O-])c1ccc(O)c(/C=N/Nc2nn[nH]n2)c1	.	.	.	.	.	-25.6
CN(C)/C=C/C1=CC(=O)CC(C)(C)C1	.	.	.	.	.	-18.4
CCCCCCc1cc2cc(-c3nnc(-c4cc(OC)c(OC)c(OC)c4)o3)c(=O)oc2cc1O	224.0*[fluorescence artefact?]	2.4	18.4	-0.2	3.8	-6.6
Cc1ccc(-c2noc(CSc3nc(N)cc(N)n3)n2)cc1	97.2	34.9*	6.3	2.4	8.7	.
CN(CC(=O)Nc1ccc(Cl)cc1)c1ccc(S(=O)(=O)N2CCCCC2)cc1[N+](=O)[O-]	.	.	.	.	.	62.3*
CCC(C)Sc1nnc(CSc2nc3nc(C)cc(C)n3n2)o1 (stereo not given)	.	-9.5	.	.	.	-13.0
CCCCN1C(=O)C2C3C=CC(C2C1=O)C1C2C(=O)N(CCCC)C(=O)C2C31 (stereo not given)	.	.	.	.	.	71.8*
O=C(NC1CCCCC1)C(c1cccs1)N(Cc1cccs1)C(=O)c1ccco1 (stereo not given)	81.4	43.1	-2.1	-0.1	0.1	35.8
Cc1ccc(-n2c(O)c(C=Nc3ccc4c(c3)OCO4)c3ccccc3c2=O)cc1C	.	3.5	.	.	.	.
CCOc1ccccc1C1C(C#N)=C(N)Nc2onc(-c3ccccc3)c21 (stereo not given)	377.6*	34.3	-4.0	0.7	4.0	0.7
COc1cccc(NC(=O)N(CCCN2CCOCC2)C(C)c2cc3ccccc3o2)c1 (stereo not given)	97.4	7.0	-2.2	4.9	5.9	7.6
COc1ccc(N2CCCn3c2nc2c3c(=O)n(CCc3ccccc3)c(=O)n2C)cc1	105.3	.	3.1	0.8	10.5	.
COc1ccc(C2CC(c3c(-c4ccccc4)c4cc(Cl)ccc4[nH]c3=O)=NN2S(C)(=O)=O)cc1OC (stereo not given)	130.8	-22.6	68.8*	42.9	6.5	-9.9
S=C(NCc1ccco1)Nc1cc(Cl)c(Cl)cc1Cl	.	.	.	.	.	29.3
O=c1oc2c3c4c(cc2cc1-c1nc2ccccc2[nH]1)CCCN4CCC3	9.8	.	94.5*[fluorescence artefact?]	58.3*[fluorescence artefact?]	-0.9	.
CCN(CC)CCOC(=O)C1c2ccccc2Oc2ccccc21	105.0	-7.5	-12.4	73.8*[fluorescence artefact?]	6.8	-1.7
CC(OC(=O)CCN1C(=O)c2cccc([N+](=O)[O-])c2C1=O)C(=O)Nc1cc(Cl)cc(Cl)c1 (stereo not given)	.	.	.	.	.	95.0*
CCc1c(C)nc2ncnn2c1N1CCC(C(=O)N2CCN(c3ccccc3)CC2)CC1	99.1	.	-1.2	5.2	0.6	.
CCOC(=O)c1c(NC(=O)CCN2C(=O)c3cccc([N+](=O)[O-])c3C2=O)sc(C(=O)OC(C)C)c1C	.	.	.	.	.	17.2
Cc1ccc(OCCNC(=O)c2ccco2)cc1C	117.6	-43.4	-3.0	1.0	4.7	5.7
CCOc1ccc(-n2c(SCC(=O)Nc3ccc(OC)cc3)nc3c(c2=O)SCC3)cc1	117.7	7.3	-2.2	-0.5	5.0	-13.5
O=C(CSc1nc2ccccc2c2nc3ccccc3n12)NCc1ccco1	91.9	14.2	73.5*[fluorescence artefact?]	47.8	0.0	-10.6
CC(C)=CCC/C(C)=C/CCC(C)NCCN1CCNCC1 (stereo not given)	200.7*[fluorescence artefact?]	-30.0	4.7	-4.6	2.0	.
